The assay has as its system wheat germ agglutinin (Triticum aestivum), Alexa647-labelled. Description: Alexa647-WGA lectin binding to printed small molecules – biochemical, small-molecule microarray, 635/667 nm fluorescence, artefact control for SMM control-protein annotation, profiling panel (AID 1140).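 Also: score merges 667 nm feature emission with signal to noise over triplicate slides.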 The settings on record: WGA-A647 binding, 635 nm fluorescence, higher = more signal.
The compound `O=C(N1CCOCC1)[C@@]1(Cc2ccccc2)COC(c2ccc(OCCCO)cc2)=N1` returned a composite z-score of 0.603.
On to `C=CCC(OC(C)=O)[C@@H]1[C@@H](N(Cc2ccc(-c3cccc(C(F)(F)F)c3)o2)C(=O)c2ccc(-c3ccccc3)cc2)c2cc(OCCCO)ccc2N1C(=O)c1ccc2ccccc2c1` (some centres not stated), for which the composite z-score worked out at 0.0415.
As to `[N-]=[N+]=NCc1ccccc1[C@@H]1OC(c2ccc(OCCCO)cc2)=N[C@]1(Cc1ccccc1N=[N+]=[N-])C(=O)NCC(O)CO` (some centres not stated), the composite z-score amounted to 1.22.
`CCCNC(=O)[C@@]1(c2ccc([N+](=O)[O-])cc2)CC(=O)N(C(C)C)[C@@H]1c1ccc(CO)cc1` yielded a composite z-score of 1.19.
Compound `CC(C)N1C(=O)C[C@@](C(=O)NCCN2CCOCC2)(c2ccc([N+](=O)[O-])cc2)[C@H]1c1ccc(CO)cc1` showed a composite z-score of 0.869.
The compound `CCCC[C@H]1OB(O)C[C@H]2C1=C(COc1ccccc1)C[C@H]1C(=O)C=CC(=O)[C@H]12` had a composite z-score of 0.22.
The compound `CC(C)[Si](C#CCCc1ccccc1)(O[C@H](c1ccccc1)c1cn(Cc2ccccc2)nn1)C(C)C` came in with a composite z-score of 0.782.

Values taken from PubChem BioAssay.
